Compound activity from PubChem.
An excerpt weighted towards active compounds, which were near 7.5% of everything screened.
KinaseGlo FLuc – counter-screen: inhibitors of Kinase-Glo firefly luciferase | Q27757 | Kinase-Glo luciferase, ATP luminescence, 8 min | Potency, µM (doses to about 38.3 µM), hits mostly inhibitors | 200,000 compounds, 0.28% hits; further: nearly all actives have a fitted effect of over 60% in size
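Inhibition of Kinase-Glo luciferase light generation was assessed at 10 uM ATP in pH 7.2 imidazole buffer, with luminescence measured after eight minutes at ambient temperature.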
SMN2 splice enh – enhancers of SMN2 splice variant expression; HEK293 SMN2-luciferase splicing reporter, luminescence, 30-36 h; Potency, µM (series often up to 46.1 µM), usual class: activators; 210,000 compounds, 2.8% hits; further: nearly all actives have a fitted effect of over 55% in size
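HEK293 cells carry an SMN2 […]–luciferase reporter in which exon 7 inclusion puts luciferase in frame. Cells were plated 10-12 h before compound addition, then incubated 30-36 h at 37C. ONE-Glo luminescence was read; sodium butyrate at 4.5 mM final served as control.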
ELG1 genotox – genotoxicity induction in ELG1-luciferase HEK293T cells. HEK293T ELG1-luciferase reporter, luminescence, 16 h. Potency, µM (highest dose often 46 µM), hits mostly activators. 330,000 compounds, 1.3% hits; further: nearly all actives have a fitted effect of over 60% in size
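Step 1: seed 2,000 HEK293T ELG1-luciferase cells per well. Step 2: add compound or DMSO, incubate 16 hr at 37 °C. Step 3: ONE-Glo, 30 min at room temperature, read luminescence.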
NPC1 prom act – activates the NPC1 promoter | Huh7 NPC1 promoter luciferase reporter, 24 h | Potency, µM (highest dose often 9.22 µM), actives largely listed as activators | 320,000 compounds, 2.4% hits | AID 485313; further: nearly all actives have a fitted effect of over 60% in size
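Luminescence from an NPC1 promoter-driven luciferase reporter in stably transfected Huh7 cells was measured after 24 h compound treatment at 37 °C, followed by 10 min ambient incubation with luciferase detection reagent.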
Rab9 prom act – activates the Rab9 promoter; Potency, µM (highest dose often 9.22 µM), usual class: activators; AID 485297; 320,000 compounds, 2.8% hits; Huh7 Rab9 promoter-luciferase reporter, luminescence, 24 h; further: nearly all actives have a fitted effect of over 60% in size
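Cells were plated at 1500 per well in reduced-serum medium with 10% FBS and left 2 h. Compound in DMSO was then added for 24 h at 37 °C. Reporter signal was read by luminescence after 10 min with luciferase detection reagent.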
FLuc modulator – counter-screen for miR-21 project: firefly luciferase inhibitors or activators | P08659 | purified FLuc, Km substrates, luminescence inhibition | Potency, µM (doses to about 57.5 µM), hits mostly inhibitors | 360,000 compounds, 6.9% hits | AID 588342; further: nearly all actives have a fitted effect of over 55% in size
Target sequence (P08659 whole entry, looked up): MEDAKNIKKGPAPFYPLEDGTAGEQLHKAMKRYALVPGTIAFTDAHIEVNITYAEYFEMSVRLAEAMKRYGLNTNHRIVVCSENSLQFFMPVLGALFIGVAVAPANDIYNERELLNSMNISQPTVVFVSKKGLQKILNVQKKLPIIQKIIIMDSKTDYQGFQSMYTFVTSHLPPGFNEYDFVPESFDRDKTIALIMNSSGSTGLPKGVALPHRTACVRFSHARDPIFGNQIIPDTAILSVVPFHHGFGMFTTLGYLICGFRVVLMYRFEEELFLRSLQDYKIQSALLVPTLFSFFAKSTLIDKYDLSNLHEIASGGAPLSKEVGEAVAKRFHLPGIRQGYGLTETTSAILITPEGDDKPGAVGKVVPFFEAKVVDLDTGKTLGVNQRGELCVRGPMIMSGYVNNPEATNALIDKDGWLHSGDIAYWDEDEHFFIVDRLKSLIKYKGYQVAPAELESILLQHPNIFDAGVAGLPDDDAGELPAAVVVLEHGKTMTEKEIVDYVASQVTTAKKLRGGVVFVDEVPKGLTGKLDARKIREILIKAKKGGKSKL
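Biochemical qHTS of compounds, final roughly 60 µM downward over six points, against 10 nM purified firefly luciferase using Km concentrations of substrates (10 uM D-luciferin, 10 uM ATP) in Tris acetate pH 7.5 buffer; luminescence output.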
Of the large screens only hits and unclear results are named; the others gave an inactive call. The call rests on the fitted dose curve; in most records, active means well fitted curve in the direction sought with a large enough effect; inconclusive means small, poorly fitted or top-dose-only effect, or another doubt; inactive means no such curve, though single readings can be large; an effect the other way counts as inactive or inconclusive.

O=C(COc1ccc(Cl)cc1Cl)Nc1cccnc1	ELG1 genotox inconclusive, FLuc modulator 6.75µM
CCc1ccc(-c2csc(NC(=O)COC(=O)CCc3nc4ccccc4s3)n2)cc1	SMN2 splice enh 5.62µM, ELG1 genotox inconclusive, NPC1 prom act 2.82µM, Rab9 prom act 3.16µM, FLuc modulator inconclusive
COc1ccc(C2=NN(S(C)(=O)=O)C(c3cccs3)C2)cc1 (stereo not given)	ELG1 genotox inconclusive, NPC1 prom act 3.5µM, Rab9 prom act 0.89µM, FLuc modulator 11µM (no result: SMN2 splice enh)
CCCC(=O)N1CCc2cc(-c3nc(N)sc3C)ccc21	ELG1 genotox inconclusive, NPC1 prom act inconclusive, Rab9 prom act 3.2µM, FLuc modulator 12µM (no result: KinaseGlo FLuc, SMN2 splice enh)
O=C(CSc1cnc2ccccc2n1)c1ccc(F)cc1	SMN2 splice enh 11µM, ELG1 genotox inconclusive, NPC1 prom act 3.2µM, Rab9 prom act 3.2µM, FLuc modulator 4.8µM
CCCCc1nc2cc(C(=O)N(C)C3CCOCC3)ccc2o1	ELG1 genotox 9.2µM, NPC1 prom act inconclusive, Rab9 prom act 2.5µM, FLuc modulator 13µM (no result: KinaseGlo FLuc, SMN2 splice enh)
COc1ccc(NC(=O)CCc2nnc3n(Cc4ccccc4Cl)c(=O)c4ccccc4n23)cc1	none (no result: KinaseGlo FLuc, ELG1 genotox, NPC1 prom act, Rab9 prom act)
COCCCn1c(SCC(=O)OC2CCCCC2)nnc1-c1ccco1	FLuc modulator 12µM
CC(=O)N1c2ccc(S(=O)(=O)N3CCCCCC3)cc2CC1C(=O)NCc1ccccc1 (stereo not given)	none (no result: KinaseGlo FLuc, SMN2 splice enh, ELG1 genotox, NPC1 prom act, Rab9 prom act)
O=C1N/C(=N/S(=O)(=O)Cc2ccccc2)S/C1=C/c1ccc2c(c1)OCO2	FLuc modulator 26.9µM (no result: KinaseGlo FLuc, SMN2 splice enh)
Cc1cc(C)nc(Nc2ccc(N3CCOCC3)cc2)n1	FLuc modulator inconclusive
O=C(Nc1cccc(NC(=O)c2ccc(Br)o2)c1)c1ccccc1	SMN2 splice enh inconclusive, FLuc modulator inconclusive (no result: KinaseGlo FLuc)
O=C(c1ccc(F)cc1)c1cn(Cc2ccccc2)c2cc3c(cc2c1=O)OCO3	none (no result: KinaseGlo FLuc, ELG1 genotox, NPC1 prom act, Rab9 prom act)
CCOC(=O)CNC(=O)c1cc(C)oc1C	SMN2 splice enh inconclusive
CC(C)(C)c1ccc(OCCN2CCCC2)cc1	none
C/C(=N\NC(=O)c1ccc2ccccc2c1)c1cccs1	ELG1 genotox 2.06µM, NPC1 prom act 1.12µM, Rab9 prom act 1µM, FLuc modulator 4.26µM (no result: KinaseGlo FLuc, SMN2 splice enh)
O=C(Nc1ccc(F)cc1C(F)(F)F)C1CCN(c2ncccn2)CC1	none (no result: KinaseGlo FLuc, ELG1 genotox, NPC1 prom act, Rab9 prom act)
CC(C)Oc1ccc(CNC(=O)CCn2c(=O)c3cccn3c3ccc(F)cc32)cc1	none (no result: KinaseGlo FLuc, SMN2 splice enh, ELG1 genotox, NPC1 prom act, Rab9 prom act)
Cc1ccc(NC(=O)CSc2nc(NS(=O)(=O)c3ccccc3)cc(=O)[nH]2)cc1	none
COc1ccc(OC)c(NC(=O)CN2C(=O)COc3ccc(S(=O)(=O)NC4CCCC4)cc32)c1	none (no result: KinaseGlo FLuc, SMN2 splice enh, ELG1 genotox, NPC1 prom act, Rab9 prom act)
S=C(Nc1nc2c(s1)CCCC2)NC1CC1	ELG1 genotox inconclusive, NPC1 prom act inconclusive, Rab9 prom act 2.51µM, FLuc modulator 12µM (no result: KinaseGlo FLuc, SMN2 splice enh)
Cc1cccc(NC(=O)CSc2nccn2Cc2ccco2)c1	ELG1 genotox inconclusive, NPC1 prom act 3.2µM, Rab9 prom act 2.8µM, FLuc modulator 15µM (no result: KinaseGlo FLuc, SMN2 splice enh)
CC(C)NC(=O)C(c1ccc(F)cc1)N(C(=O)CCC(=O)Nc1ccccn1)c1cccc(F)c1 (stereo not given)	none (no result: KinaseGlo FLuc, SMN2 splice enh)
Cc1ccc(CNC(=O)Cn2ncn3cccc3c2=O)cc1	ELG1 genotox inconclusive, NPC1 prom act inconclusive, Rab9 prom act 2.5µM, FLuc modulator 13µM (no result: KinaseGlo FLuc, SMN2 splice enh)
CCC(=O)N1CCc2cc(S(=O)(=O)NCCC(=O)Nc3ccc(OC)c(Cl)c3)ccc21	none (no result: KinaseGlo FLuc, ELG1 genotox, NPC1 prom act, Rab9 prom act)
O=C(CNC(=O)c1ccc2c(c1)OCCO2)N/N=C/c1ccco1	none (no result: KinaseGlo FLuc, SMN2 splice enh)
COc1ccc(NC(=O)c2ccc(C(=O)c3ccccc3)o2)cc1	Rab9 prom act inconclusive, FLuc modulator inconclusive
C/C(=N/NC(=O)c1cc(C2CC2)[nH]n1)c1cccs1	KinaseGlo FLuc inconclusive, SMN2 splice enh 2.51µM, ELG1 genotox inconclusive, NPC1 prom act 0.355µM, Rab9 prom act 0.282µM, FLuc modulator 1.51µM
COc1ccc(-c2cc(C(=O)Nc3nc4c(C)cccc4s3)c3ccccc3n2)cc1OC	FLuc modulator 11µM
O=C(O)CC1S/C(=N/N=C/C=C/c2ccccc2)NC1=O (stereo not given)	FLuc modulator 19µM
Cc1nc(NC(=O)c2cc3ccccc3o2)sc1C	ELG1 genotox 0.65µM, Rab9 prom act inconclusive, FLuc modulator 1.1µM (no result: KinaseGlo FLuc, SMN2 splice enh)
CC(NC(=O)CN(c1ccc(Cl)cc1Cl)S(=O)(=O)c1ccccc1)c1ccccc1 (stereo not given)	none (no result: KinaseGlo FLuc, ELG1 genotox, NPC1 prom act, Rab9 prom act)
